Values joined by “and” are separate entries in the source; they are usually repeats but may differ in a detail not shown here. Identical values can stand only once. Results filed as inconclusive are left out. Some structures have more than one record in an assay (separate samples or runs), and their calls can disagree. Active and inactive are the calls of the source. Unless noted, calls come from the whole dose curve; as a rule, active = well fitted inhibition curve with a large enough effect; inconclusive = small, poorly fitted or top-dose-only effect; inactive = no such curve, though single readings can be large or run the other way.
Columns and labels:
[1] = qHTS profiling of the MIPE4 collection as inhibitors of Plasmodium falciparum (HB3) proliferation (AID 743347; call rule not given here;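 note: plate controls were DMSO vehicle wells for no effect and artemisinin wells for full effect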); conditions: P. falciparum HB3 in erythrocytes, SYBR Green DNA, 72 h; at 28.5 µM (top of the series) unless noted
Outline: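 Erythrocytes infected with P. falciparum (0.3% parasitemia, 2.5% hematocrit) incubated with compounds 72 h at 37 C, 5% CO2. Lysis with saponin/Triton buffer containing SYBR Green I, overnight at room temperature in the dark; DNA fluorescence (485/535 nm) normalised to 0.29 uM artemisinin and DMSO.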

[2] = High-throughput drug toxicity screening in the BPDCN cell line Gen2.2 (AID 1224824; call rule not given here;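 note: cells exposed to compounds for 48 h before reading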); conditions: Gen2.2 BPDCN cells; at 45.8 µM (top of the series) unless noted
Outline: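 Readout is ATP luminescence from Gen2.2 cells after two days of drug exposure in serum-containing medium at 37 °C. Values express percent activity, with vehicle defining full signal and 9.2 uM bortezomib defining zero.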

[3] = High-throughput drug toxicity screening in the BPDCN cell line Cal-1 (AID 1224825; call rule not given here); conditions: Cal-1 BPDCN cell viability, qHTS; at 45.8 µM (top of the series) unless noted
Outline: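 Cal-1 cells, 500 per well in phenol-red-free RPMI with 10% FBS, exposed to compounds for 48 hours at 37C, 5% CO2. Viability read by CellTiter-Glo luminescence; percent activity normalized to DMSO (100%) and 9.2 uM bortezomib final (0%).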

[4] = qHTS assay for measurement of the activity of small molecule inhibitors on Zika virus induced Caspase-3 activity in human iPSC derived neural progenitor cells (hNPCs) (AID 1224857); note: % of control where 0% means no effect; nearly all actives have a fitted effect of over 65% in size
Outline: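 In medium with heparin 2 ug/ml and cyclopamine 2 uM, hNPCs (350 cells/well) received compound for one hour and then Zika virus at 2 FFU/cell; caspase activity was measured by Caspase-Glo 3/7 luminescence 6 h post-infection.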

[5] = qHTS assay for measurement of the activity of small molecule inhibitors on Zika virus induced Caspase-3 activity in human astrocytoma cells (AID 1224859);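 note: plate controls were ZIKV-infected untreated cells for no effect and uninfected cells for full effect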
Outline: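 A cell-based luminescent caspase-3/7 assay used SNB-19 cells infected with ZIKV (2 FFU/cell) for 6 h following 1 h compound pretreatment.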

[6] = qHTS Screen of the MIPE 4.0 Collection Against Ewings Sarcoma (RDES) (AID 1259252); note: nearly all actives have a fitted effect of over 35% in size; note: potency is the fitted concentration of half-maximal effect
Outline: (§1)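 Dose series incubated 48 h with cells in RPMI plus 5% FBS, glutamine and penicillin/streptomycin; cell viability then quantified via CellTiter-Glo.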

[7] = qHTS Screen of the MIPE 4.0 Collection Against Ewings Sarcoma (TC71) (AID 1259253); note: nearly all actives have a fitted effect of over 40% in size; note: potency is the fitted concentration of half-maximal effect
Outline: as §1

[8] = qHTS Screen of the MIPE 4.0 Collection Against Ewings Sarcoma (EW8) (AID 1259255); note: nearly all actives have a fitted effect of over 35% in size; note: potency is the fitted concentration of half-maximal effect;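 for viability: 100% = DMSO-treated cells and 0% = medium-only wells without cells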
Outline: as §1

[9] = qHTS Screen of the MIPE 4.0 Collection Against Ewings Sarcoma (TC32) (AID 1259256); note: nearly all actives have a fitted effect of over 45% in size; note: potency is the fitted concentration of half-maximal effect
Outline: as §1

[10] = P-glycoprotein substrates identified in KB-3-1 adenocarcinoma cell line, qHTS therapeutic library screen (AID 1346986); note: nearly all actives have a fitted effect of over 60% in size;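 note: potency is the fitted concentration of half-maximal effect; potency is for cytotoxicity meaning loss of cell viability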
Outline: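 Compounds were tested in dose-response against KB-3-1 and KB-8-5-11 cells at 37 degree C for 72 h, and viability was measured by luminescence. AC50 values came from curve fitting with class-based activity calls.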

Row | Structure (SMILES) | growth, % of control [1] | cell viability, % of control (lower = more cytotoxic) [2] | viability (% of control) [3] | Potency [4] | Potency [5] | Potency [6] | Potency [7] | Potency [8] | Potency [9] | Potency [10]
1 | O=C(O)C=Cc1ccc(Cn2ccnc2)cc1 | 95.1% | 243% | 124% | inactive | inactive | inactive | inactive | inactive | inactive | inactive
2 | COc1cc2ncnc(Nc3cccc(Br)c3)c2cc1OC | 8.18% | 64% | 5.16% | inactive | inactive | 0.132 µM (active) | 0.59 µM (active) | 1.48 µM (active) | 0.833 µM (active) | inactive and 18.4 µM (active)
3 | Nc1ccc(C(=O)Nc2cccc(-c3nc(N4CCOCC4)c4oc5ncccc5c4n3)c2)cn1 | 2.51% | 15.1% | 4.11% | inactive | inactive | 18.7 µM (active) | 16.6 µM (active) | 18.7 µM (active) | 16.6 µM (active) | inactive and 13 µM (active)
4 | O=C(C[C@@H]1CC=CCCC(=O)O[C@H](c2ccccc2)CNC1=O)NCc1ccc(Cl)cc1 | 54.9% | 17% | 94.4% | inactive | inactive | inactive | inactive | inactive | inactive | inactive
5 | CC(=O)N1CCN(c2ccc(OCc3nn(C)c(C)c3-c3cccc4c(CCCOc5cccc6ccccc56)c(C(=O)O)n(Cc5cccnc5)c34)cc2)CC1 | 2.86% | 36.4% | 2.28% | inactive | inactive | 0.332 µM (active) | 1.18 µM (active) | 3.72 µM (active) | 0.743 µM (active) | inactive
6 | COC(=O)[C@H](CCCN=C(N)N)NS(=O)(=O)c1ccc(C)cc1 | – | 94.4% | 104% | inactive | inactive | inactive | inactive | inactive | inactive | –
7 | O=C1c2c(O)cccc2[C@@H]([C@@H]2O[C@H](CO)[C@@H](O)[C@H](O)[C@H]2O)c2cc(CO)cc(O)c21 | 99.2% | 185% | 123% | inactive | inactive | inactive | inactive | inactive | inactive | inactive
8 | CN1C(C(=O)Nc2ccccn2)=C(O)c2sc(Cl)cc2S1(=O)=O | 69.3% | 59.6% | 71.2% | inactive | inactive | 3.32 µM (active) | 3.72 µM (active) | 20.9 µM (active) | 5.26 µM (active) | –
9 | CC(=O)O[C@]1(C(C)=O)CC[C@H]2[C@@H]3C=C(C)C4=CC(=O)CC[C@]4(C)[C@@H]3CC[C@@]21C | 10.6% | 5.55% | 3.38% | inactive | inactive | 3.32 µM (active) | 4.18 µM (active) | 7.43 µM (active) | 5.26 µM (active) | inactive
10 | CC(C)C[C@H](NC(=O)[C@@H](NC(=O)c1cccc(-c2ccccc2)n1)[C@@H](C)O)B(O)O | 3.76% | 3.77% | 4.67% | inactive | inactive | 0.059 µM (active) | 0.0743 µM (active) | 0.0372 µM (active) | 0.0662 µM (active) | –
11 | Cn1c(Nc2ccc(C(F)(F)F)cc2)nc2cc(Oc3ccnc(-c4ncc(C(F)(F)F)[nH]4)c3)ccc21 | 8.58% | 9.63% | 13.2% | inactive | inactive | 14.8 µM (active) | 7.43 µM (active) | 5.26 µM (active) | 2.09 µM (active) | –
12 | CC(C)(C)c1nc2c3cc[nH]c(=O)c3c3cc(F)ccc3c2[nH]1 | 58.6% | 20.2% | 26.4% | inactive | inactive | 4.18 µM (active) | 5.9 µM (active) | 4.69 µM (active) | 4.18 µM (active) | 7.31 µM (active)
13 | Cn1cc(CNCC2CCN(c3ncc(C(=O)NO)cn3)CC2)c2ccccc21 | 7.88% | 12.7% | 4.24% | inactive | inactive | 0.0332 µM (active) | 0.0332 µM (active) | 0.0332 µM (active) | 0.0209 µM (active) | –
14 | C[C@H](CCC(=O)O)[C@H]1CC[C@H]2[C@@H]3[C@H](O)C[C@@H]4C[C@H](O)CC[C@]4(C)[C@@H]3CC[C@]12C | – | 114% | 97.2% | inactive | inactive | inactive | inactive | inactive | – | –
15 | CC(C)OC(=O)[C@H](C)N[P@](=O)(OC[C@H]1O[C@@H](n2ccc(=O)[nH]c2=O)[C@](C)(F)[C@H]1O)Oc1ccccc1 | – | 128% | 88.9% | inactive | inactive | inactive | inactive | inactive | inactive | –
16 | CCCCC(=O)O[C@]1(C(=O)CO)[C@@H](C)C[C@H]2[C@@H]3CCC4=CC(=O)C=C[C@]4(C)[C@@]3(F)[C@@H](O)C[C@@]21C | 22.8% | 44% | 51.8% | inactive | inactive | inactive | inactive | inactive | inactive | inactive
17 | O=C(Nc1cccc(Nc2ncc(Br)c(NCCc3cnc[nH]3)n2)c1)N1CCCC1 | 3.84% | 15.3% | 2.84% | inactive | inactive | 7.43 µM (active) | 6.62 µM (active) | 0.235 µM (active) | 0.296 µM (active) | –

Source: PubChem BioAssay (NCATS)
